Source: PubChem BioAssay (National Center for Advancing Translational Sciences (NCATS))
This excerpt belongs to a sample that is enriched for hits.
PKM2 inhibitor: inhibitors of human pyruvate kinase M2; P14618; purified PKM2, ATP generation, Kinase-Glo luminescence; Potency, µM (top dose mostly 57.5 µM), without a hit: at the top dose activity change, negative = inhibition, actives largely listed as inhibitors; hit rate 0.058% among 260,000; AID 1634; active = well fitted inhibition curve with a large enough effect; note: nearly all actives have a fitted effect of over 60% in size
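Enzyme run at intermediate activity with final 0.1 mM ADP, 0.5 mM PEP (50 mM imidazole pH7.2, 50 mM KCl, 7 mM MgCl2), incubated 1 h at r.t. ATP formed read by Kinase-Glo luminescence, normalized to no-enzyme (full inhibition) and uninhibited wells.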
An asterisk follows results filed as active. Potency is the fitted concentration of half-maximal effect.

SMILES | PKM2 inhibitor
O=C(Nc1cccnc1)C1CCN(S(=O)(=O)c2cccs2)CC1 | 38%
CSc1nc2ccccc2n1C(=O)Oc1ccccc1 | 32%
CN(C)C(=S)SSC(=S)N(C)C | 14µM*
CN(C)C(=O)Oc1ccc(OCc2nc3ccccc3[nH]2)cc1 | 11µM*
CC(Oc1ccc(-c2ccccc2)cc1)C(=O)O (configuration not stated) | -1%
CC(=O)Nc1ccc(N(C(=O)Cn2nnc3ccccc32)C(C(=O)NC2CCCC2)c2ccc(O)c(O)c2)cc1 (configuration not stated) | 44%
O=c1[nH]c(=O)n(C2CCCCCC2)c(O)c1C=NCCCN1CCOCC1 | 34%
CC(=NCc1ccco1)c1c(O)n(-c2ccccc2)c(=O)[nH]c1=O | 34%
Cc1cc2c(C(C)C)c(O)c(O)c(C=O)c2c(O)c1-c1c(C)cc2c(C(C)C)c(O)c(O)c(C=O)c2c1O | 32%
NP(=O)(OCCCc1ccccc1)Oc1ccccc1Cl (configuration not stated) | 7%
